# Bioassay records from PubChem.
# Compounds with a hit are over-represented: about 12% of the library has one in this group of screens.
# L major viab – inhibitors of Leishmania major promastigote growth; Leishmania major promastigotes, resazurin fluorescence viability; inhibition, % at 10 µM; 200,000 compounds, 9% hits; AID 1063; in the data active = inhibition above about 50%;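 note: promastigotes grown with compound for 44 hours at 28 °C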
# Arbovirus inh – antivirals against arbovirus infection; arbovirus infection cell-based antiviral screen; inhibition, % at 10 µM; 200,000 compounds, 0.37% hits; AID 1251; in the data active = inhibition above about 30%
# WT yeast gro inh – growth inhibition of WT yeast, mitochondrial fusion screen. inhibition, % at 10 µM. mitochondrial fusion phenotypic screen, WT strain. 190,000 compounds, 2.1% hits; in the data active = inhibition above about 58%; tested in S. cerevisiae
# CHOP inhibitor – blocks CHOP induction under ER stress | CHO-K1 CHOP-promoter luciferase, tunicamycin-induced, 15-18 h | inhibition, % at 10 µM | 220,000 compounds, 3.8% hits;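 active = compounds that reduced the stress-induced luciferase reporter signal by more than about 70% of percent inhibition, limit read from the data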;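 note: 0% = tunicamycin plus vehicle and 100% = wells without tunicamycin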
# * marks the source's active call; other numbers are inactive results; x = not tested or not shown.
SMILES,L major viab,Arbovirus inh,WT yeast gro inh,CHOP inhibitor
CSc1ccc(CNC(C)(C)CO)cc1,4.1,-4.3,14.6,0.3
C/C(Cc1ccccc1)=N\NC(=O)CNC(=O)c1ccc(C(C)(C)C)cc1,-3.3,-1.1,5.3,26.3
O=C(c1ccc(Cl)cc1)C1CCN(C(=O)NC2CCCCC2)CC1,52.3*,-0.9,19.3,12.2
CCOc1ccccc1NC(=O)C(NCC1(N2CCCCC2)CCCCC1)c1ccccc1 (stereo not drawn),66.3*,6.4,26.2,27.6
Cc1ccc2nc(N/N=C/c3ccccc3F)nc(-c3ccccc3)c2c1,-6.1,-7.0,64.1*,-0.7
Clc1ccc(SCCCCN2CCNCC2)cc1,100.2*,1.2,37.2,7.0
CN(C)CCNC(=O)c1cc2sc3ccccc3c2s1,83.9*,-26.5,1.1,-25.2
CN1C(=O)NC(NC(=O)c2cccs2)(C(F)(F)F)C1=O (stereo not drawn),-5.5,5.7,-1.2,-16.2
Cc1cccc(C=Nc2ccc3c4c(cccc24)CC3)c1O,3.6,-1.4,8.5,-6.3
CC(CCc1ccccc1)NC(=O)c1ccc(NC(=O)c2ccccc2)cc1 (stereo not drawn),-5.1,-2.5,11.2,84.8*
CCOC(=O)c1c(NC(=O)CSc2nncs2)sc(C)c1C,-6.8,-11.5,1.2,22.4
Cc1ccc(-n2nc(C)c3c(C)c(CCC(=O)NCc4ccccc4)c(C)nc32)cc1,2.2,-2.7,6.8,70.2*
CC1=NN2C(=N)/C(=C\c3ccc(SCc4ccccc4)o3)C(=O)N=C2S1,1.7,34.9*,x,3.6
O=C(NC1(C(=O)NC2CCCC2)CCCCC1)c1ccc2c(c1)OCO2,57.5*,1.4,12.3,44.2
COc1ccc(Cl)cc1NC(=S)NCc1ccco1,5.2,9.7,-12.5,24.5
O=S(=O)(c1ccc(F)cc1)c1snnc1-c1ccccc1,81.1*,-9.3,-12.5,-39.6
CCCCC(=O)NC(=S)NNC(=O)CCc1ccccc1,x,x,x,30.2
CN1CCN(C(=S)NCCc2ccccc2)CC1,2.3,2.5,7.1,-11.5
COc1ccccc1Nc1ncc(C(=O)N2CCN(Cc3ccc(OC)c(OC)c3OC)CC2)c2ccccc12,36.0,-10.0,13.5,1.8
Cc1nn(C)cc1C(C(=O)NC1CCCCC1)N(Cc1ccccc1Cl)C(=O)c1cnccn1 (stereo not drawn),-6.4,7.1,1.2,-19.8
CCCN(CC1CC1)C(=O)COC(=O)c1[nH]c(C)c(C(=O)OCC)c1C,80.2*,10.6,12.0,22.1
C[C@H](NC(=O)c1ccco1)C(=O)NCCc1ccc(S(N)(=O)=O)cc1,x,x,x,11.8
Cc1nc2c(O)cccc2cc1CO,x,x,x,-3.6
COc1ccc2c(c1)c(CC(=O)Nc1cccc(S(N)(=O)=O)c1)c(C)n2C(=O)c1ccc(Cl)cc1,x,x,x,19.4
O=C(Nc1nc(-c2cc(Cl)sc2Cl)cs1)c1cccs1,23.0,-27.2,73.9*,34.9
SMILES,L major viab,Arbovirus inh,WT yeast gro inh,CHOP inhibitor
O=C(CN1CCOCC1)Nc1ncc(Cc2cccc3ccccc23)s1,-4.4,8.4,6.5,23.6
CC(C)C(=O)NC(Nc1cc(C(F)(F)F)ccc1Cl)C(Cl)(Cl)Cl (stereo not drawn),7.8,6.0,13.2,72.1*
O=S(=O)(Nc1cc(Cl)ccc1N1CCCCC1)c1cccs1,18.6,-0.6,59.8*,53.4
CC(Sc1nnc(-c2ccc(Cl)cc2Cl)n1Cc1ccccc1)C(=O)Nc1nccs1 (stereo not drawn),64.6*,-16.9,-4.7,38.9
O=C(N/N=C/c1ccccn1)c1cccs1,77.2*,-16.2,-1.9,5.8
Cc1c(N=C2SCC(=O)N2/N=C/c2ccccc2Cl)c(=O)n(-c2ccccc2)n1C,-2.0,4.3,8.8,37.0
CC/C(C)=N/NS(=O)(=O)c1ccc(C)c([N+](=O)[O-])c1,x,x,x,-21.3
COC(=O)c1cccc(C#CC(NP(=O)(c2ccccc2)c2ccccc2)c2ccccc2)c1 (stereo not drawn),x,x,x,0.7
O=C(CCN1CCCCC1)c1ccc2c(c1)OCCO2,26.1,14.2,6.3,-0.6
O=C(O)c1cc(-c2ccc(/C=N/Nc3ccc([N+](=O)[O-])cn3)o2)ccc1Cl,-7.7,31.3*,-6.7,4.5
CC(=O)/C(=N\Nc1ccccc1)Sc1nnc(-c2ccccc2)n1-c1ccccc1,9.5,3.3,-2.0,10.7
CCN(CC)/C(Sc1ccccc1)=C(/C(Cl)=C(Cl)Cl)[N+](=O)[O-],31.3,-24.6,-4.6,18.4
Cc1cccc(C)c1NC(=O)CC(NCCc1ccccc1)C(=O)O (stereo not drawn),-8.9,2.1,-6.7,-9.0
CN1CCc2nc(NC(=O)c3cccc(OC(F)F)c3)sc2C1,-0.3,2.0,10.3,5.8
COC(=O)c1ccccc1N=Nc1c(N)n[nH]c1N,x,x,x,-8.2
CCCc1[nH]nc2c1C(CCC)C(C#N)=C(N)O2 (stereo not drawn),10.0,-4.2,7.3,67.5
O=C(NCc1ccccn1)C1CCCCC1,4.8,1.6,4.9,-2.4
O=C(COC(=O)c1cc(-c2cccc(Br)c2)nc2ccccc12)NCC1CCCO1 (stereo not drawn),3.5,2.5,71.1*,41.4
Cc1ccc(N2C(=O)CN(Cc3sccc3C)C2=S)cc1C,9.6,-9.2,23.8,26.2
CCOC(=O)c1sc2nc(C)nc(SCC(=O)NC(C)CCc3ccccc3)c2c1C (stereo not drawn),95.9*,4.6,-1.4,13.5
O=C(CCl)Nc1ccc(Oc2cnc3ccccc3n2)cc1,66.1*,16.3,9.5,6.7
Cc1cc(C)nc(N2CCN(C(=O)CCC(=O)Nc3nnc(C(C)C)s3)CC2)n1,x,x,x,3.9
CC1CCN(CCCNC(=O)c2ccc(Cn3c(=S)[nH]c4ccc(Br)cc4c3=O)cc2)CC1,98.9*,-31.9,-0.4,13.8
CCC/C(=N\NC(=O)c1ccccc1C)c1ccccc1,42.7,2.2,-8.5,13.3
C#CCOC(=O)Nc1ccc(OCC(F)(F)F)nc1,x,x,x,-19.8
SMILES,L major viab,Arbovirus inh,WT yeast gro inh,CHOP inhibitor
CC1=NN(C(=O)c2ccc(Cn3nc(C)cc3C)o2)C(O)(C(F)(F)F)C1 (stereo not drawn),-3.5,-1.6,-1.3,10.0
COC(=O)c1c(NC(=O)Cn2cnc([N+](=O)[O-])n2)sc2c1CCC(C)C2 (stereo not drawn),99.8*,-3.3,15.7,74.9*
COc1ccc(/C=C/C(=O)c2c(O)ccc3c(C)cc(=O)oc23)cc1,87.9*,9.9,-2.2,-19.9
COc1ccc(/C=C/C(=O)c2cc(F)ccc2OC(=O)c2ccc(OC)c(OC)c2)cc1OC,92.1*,-0.4,22.3,0.6
O=C(Nc1ncc(Br)s1)C(Cc1ccccc1)n1cccc1 (stereo not drawn),25.3,-8.8,82.3*,3.1
CCOCCCN(Cc1ccco1)C(=O)c1cc2c(=O)[nH]c3ccc(C)cc3c2s1,72.9*,-8.6,6.0,59.8
